# TROY signal inh: inhibitors of TROY-dependent NF-kB signaling | Q293 LMP1-TROYcd NF-kB luciferase reporter, 4 h | inhibition, % at 10 µM | hit rate 0.98% among 360,000 | AID 1347056;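 active = compounds whose plate-normalised and pattern-corrected inhibition of the luciferase reporter signal at the single screening dose is 50% or more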
# Peg3 prom inh: Peg3 promoter activity inhibition | inhibition, % at 20 µM | HeLa PEG-Prom luciferase reporter, luminescence, overnight | AID 588405 | hit rate 1.7% among 360,000;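 active = inhibition of at least 50% at 20 µM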
# CF NFkB block: blocks PAF-induced NF-kB reporter in cystic fibrosis cells; KKLEB NF-kB-GFP reporter, GFP fluorescence overnight; inhibition, % at 5 µM; hit rate 0.86% among 360,000;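 active = at least 50% inhibition at 5 µM, scaled per plate between neutral and stimulator controls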;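 also: PAF is a Pseudomonas aeruginosa culture filtrate used as stimulus; plate controls were PAF-stimulated DMSO wells for no effect and unstimulated DMSO wells for full effect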
# KKLEB tox: reduces viability of KKLEB cystic fibrosis airway cells | activity change (cytotoxicity), % at 5 µM | KKLEB CF airway cells viability, ATPlite luminescence, overnight; stronger effect = lower value; cells stimulated with P. aeruginosa culture filtrate | hit rate 0.36% among 360,000;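 active = corrected activity change at or below -50% at 5 µM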
# HIF-2a inh: HIF-2a inhibition | 786-0 RCC cells HIF-2a reporter, luciferase luminescence, overnight | inhibition, % at 18.8 µM | hit rate 0.72% among 360,000;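 active = inhibition of the luminescence signal of 40% or more relative to plate controls, in a single-dose primary screen at 18.75 µM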
# TWEAK-Fn14 inh: inhibitors of TWEAK-Fn14 interaction signaling | hit rate 2% among 360,000 | TWEAK-stimulated Fn14 reporter cells, luciferase luminescence, 8 h | inhibition, % at 10 µM; in the data active = inhibition above about 50%
# Starred values were filed as active, the others as inactive; / = no result shown; ! = not confirmed by another sample. An excerpt weighted towards active compounds, which were near 4% of everything screened.
SMILES,TROY signal inh,Peg3 prom inh,CF NFkB block,KKLEB tox,HIF-2a inh,TWEAK-Fn14 inh
CCOC(=O)c1c(C)[nH]c(C(=O)NNC(=O)c2ccccc2F)c1C,-17.3,-187.6,20.3,-5.1,-203.4,26.4
COC(=O)c1cc(C(=O)c2ccc(C(C)(C)C)cc2)c[nH]1,-10.3,-132.4,28.7,-33.2,-198.2,6.1
Cc1ccccc1NC(=O)Cc1nnc(SCc2ccc(Cl)c(Cl)c2)n1C,-7.2,16.2,-3.8,0.4,-8.4,7.3
COc1cccc(/C=C2\SC(=S)N(CCC(=O)Nc3ccc(O)cc3)C2=O)c1,4.7,-103.5,13.3,12.8,-85.5,25.0
COc1ccc(NC(=O)COC(=O)CCc2ccc(S(=O)(=O)N3CCOCC3)cc2)cc1Cl,8.5,5.2,-2.1,4.0,7.6,-17.0
Cc1ccc(C)c(N2CCN(C(=O)Nc3ccc4c(c3)N(C)C(=O)CS4)CC2)c1,39.7,11.4,-14.7,-0.2,6.2,52.3*
Cc1nn(Cc2ccccc2Cl)c2sc(C(=O)Nc3ccccc3N3CCOCC3)cc12,13.0,34.0,27.8,-13.5,5.1,60.6*
O=C(c1ccccc1)c1c[nH]c(C(=O)C(Cl)(Cl)Cl)c1,-7.0,39.5,-34.8,11.2,-4.7,28.5
Cc1cccc(OCC(=O)NNc2c3ccccc3nc3ccccc23)c1,-2.7,47.9,-34.5,-6.2,15.2,27.7
COc1ccc(-c2ccc(SCC(=O)N3c4ccccc4CC3C)nn2)cc1OC (configuration not stated),-3.6,-57.8,6.3,-20.3,-221.6,63.3*
CC(OC(=O)C1CCCCC1)c1nc2ccccc2[nH]1 (configuration not stated),-6.8,12.3,11.0,5.0,12.1,58.9*
CC(CCC(=O)NN)C1CCC2C3CCC4CC(O)CCC4(C)C3CCC12C (configuration not stated),23.5,-19.1,-25.6,6.9,5.0,-17.4
CCOc1ccc(NC(=O)CSc2nnc(-c3ccccc3)n2N)cc1,-3.6,-4.4,8.6,-13.7,-21.6,6.9
COc1ccc(-c2cc(-c3ccc(OC)cc3)c(C#N)c(SC)n2)cc1,9.6,33.2,50.1*,-25.7,10.3,-1.9
S=C(NCCCc1cnc[nH]1)NCCCN(Cc1ccc(Cl)cc1)c1ccc(Br)cn1,-3.3,93.6*,17.3,-2.6,-11.4,-4.9
COc1ccc(Cc2ccccc2C(=O)O)cc1,-0.2,5.3,-15.0,6.9,0.8,5.9
O=C1c2ccc(Oc3cccc([N+](=O)[O-])c3)cc2C(=O)N1c1ccccn1,28.4,8.0,-8.6,6.9,14.7,16.8
N#C/C(=N\Nc1ccc(S(=O)(=O)N2CCCCCC2)cc1)C(N)=S,49.1,-4.0,38.2,-5.3,-46.0,67.7*
CC1(c2nnnn2-c2ccc3c(c2)OCCO3)CCC(=O)N1Cc1cccnc1 (configuration not stated),57.4*,/,/,/,-13.8,79.1*
COc1ccc(C)c2sc(=NC(=O)c3ccc(C(C)=O)cc3)n(C)c12,51.3*,-181.7,-11.2,1.9,-286.2,39.9
COc1ccc(C(C)=O)cc1CSc1nnc(Nc2ccccc2)s1,40.5,20.8,4.4,13.6,11.1,70.0*
CCOC(=O)Cc1csc(NC(=O)CSc2ncnc3c2cnn3-c2ccc(OC)cc2)n1,32.8,-58.7,10.8,-5.4,-91.6,60.9*
COc1cc(OC)cc(-c2cc3nc(C)c(CCC(=O)NC(C)CCc4ccco4)c(C)n3n2)c1 (configuration not stated),1.0,14.9,-7.6,-5.8,39.0,7.7
COc1ccccc1N1C(C)=CC(=C(C#N)c2nc3ccccc3s2)C=C1C,71.8*,0.2,5.1,-2.1,5.1,83.0*
O=C(O)CSCc1nc2scc(-c3ccccc3)c2c(=O)[nH]1,5.2,0.9,-20.6,20.4,16.2,1.2
SMILES,TROY signal inh,Peg3 prom inh,CF NFkB block,KKLEB tox,HIF-2a inh,TWEAK-Fn14 inh
COC(=O)COc1ccc(S(=O)(=O)Nc2ccc3c(c2)OCCO3)cc1C,55.6*,-4.7,-13.8,10.1,9.9,55.7*
CN(C)c1cccc(C(=O)Nc2nc3ccccc3[nH]2)c1,1.6,-55.2,-13.5,-20.7,-39.8,60.8*
COCCN(CCOC)Cc1cc(=O)oc2cc(C)ccc12,1.3,7.4,3.8,-9.9,0.7,-9.6
CCCc1c(C(=O)N/N=C/c2cccc(OCc3ccc(F)cc3)c2)nnn1-c1nonc1N,12.2,-27.2,6.0,-11.2,-33.8,-16.3
NC1=NC[C@H](Cc2ccc(O)cc2)N1CCCCC1CCCCC1,14.9,-0.5,-0.4,-19.3,14.3,36.0
Cc1c(C(=O)c2no[n+]([O-])c2C(=O)c2cnn(C)c2C)cnn1C,-4.2,42.8,63.0*,-26.8,-10.0,25.1
Cc1ccc(C)c(OCC(O)CN2CCN(CCN3C(=O)c4cccc5cccc(c45)C3=O)CC2)c1 (configuration not stated),-5.8,88.6*,-28.7,-23.0,-9.3,-25.9
CCC(C)(C)NC(=O)CN(Cc1ccc2c(c1)OCO2)C(=O)CCC(=O)Nc1nccs1,17.1,6.4,10.5,-10.3,23.8,-23.1
O=C(CCN1C(=O)/C(=C/c2ccccc2F)SC1=S)NCCCN1CCOCC1,6.1,8.2,-9.5,14.3,-9.6,50.4*
O=C(CNC1=NCCC1)c1ccc(Cl)cc1,3.9,7.0,-5.9,14.4,16.2,-13.7
CC(C)C(=O)Nc1cccc(-c2csc(-c3ccccc3)n2)c1,-39.1,-203.3,0.3,-15.0,-182.4,-32.2
COc1ccc(C(=O)Nc2ccc(Oc3ncnc4sc(-c5ccccc5)cc34)cc2)cc1OC,-26.1,46.0,-3.4,-5.6,9.7,-38.4
COc1ccc(SN=C2C(C)=CC(=O)C=C2C)cc1,-31.3,8.9,11.4,-4.8,-2.3,12.3
O=C(CSc1c2c(nc3ccc(Cl)cc13)CCCC2)N1CCN(C(=O)c2ccco2)CC1,-6.7,25.5,53.7*,-11.7,3.2,12.1
COc1ccc(S(N)(=O)=O)cc1C(=O)OCCCOc1ccc(F)cc1,12.8,7.2,11.9,-7.6,11.7,7.4
CCC(C)(C)C1CCc2c(sc(NC(=O)c3ccccc3C(=O)O)c2C#N)C1 (configuration not stated),71.7*,-11.8,27.4,-15.2,-53.9,9.0
CC1=[N+](C)c2c(ccc3cccnc23)C1(C)C,45.5,22.7,14.1,-0.7,-21.1,78.4*
Cc1cc(NCCNC2=CC(=O)CCC2)nc2ccccc12,5.7,7.0,-0.3,5.5,9.0,73.5*
O=C(NCCc1ccc2c(c1)OCCO2)c1cccc(F)c1,-14.2,-119.0,-14.1,4.7,-148.5,5.1
CCN(CC)c1ccc(N2C(=O)/C(=C/c3cccnc3)SC2=S)cc1,3.8,11.5,56.3*,-39.0,8.3,26.5
Cc1ccc(C(=O)Oc2cc(N)n(S(=O)(=O)c3ccc(F)cc3)n2)cc1,44.3,10.1,25.3,-3.0,7.8,78.7*
CCN1/C(=C/c2ccc3cc(C)cc(C)c3[n+]2CC)Sc2cc(C)ccc21,31.5,98.9*,-245.4,-52.6*,-15.1,33.7
COc1ccc(CN2C(=O)c3ccccc3C2=O)cc1C(=O)OCC(=O)NC1CCCCC1,5.8,0.6,-8.9,-0.1,17.3,18.8
